Screens deposited in PubChem by National Center for Advancing Translational Sciences (NCATS).
APE1 inh = blocks human APE1 abasic DNA cleavage | P27695 | recombinant APE1, TAMRA/BHQ-2 abasic DNA cleavage fluorescence | Potency, µM (titrated, usually from 65.8 µM), actives largely listed as inhibitors | actives 0.35% (n = 350,000) | AID 2517; also: nearly all actives have a fitted effect of over 55% in size
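Kinetic fluorescence read (525 ex/598 em nm, three reads 60 s apart) of AP-site incision; signal = third minus first read. Enzyme 0.75 nM, dual-labelled THF duplex 50 nM, compound preincubation 15 min RT.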
RECQ1 inh-1 = RECQ1 (human) helicase inhibition; Potency, µM (titrated, usually from 57.3 µM), most hits filed as inhibitors; actives 0.54% (n = 240,000); P46063; RECQ1 DNA unwinding, red fluorescence kinetic read; AID 2549; also: nearly all actives have a fitted effect of over 30% in size
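RECQ1T1 50 nM; forked duplex (20 bp + 30-nt ss tails) 200 nM, ATP 2 mM final; pH 8.0, 2 mM MgCl2, 2.5 ug/ml poly(dI-dC); 15 min compound preincubation; discontinuous kinetic read over 2 h at RT.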
GCN5L2 inh = inhibitors of human GCN5L2 histone acetyltransferase; GCN5L2 HAT assay, ThioGlo1 CoA-SH fluorescence; actives 0.21% (n = 390,000); Q92830; Potency, µM (titrated, usually from 58.9 µM), hits mostly inhibitors
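Preincubate 20nM GCN5L2 with compound 15 min, RT → add 50uM ThioGlo1 + 75uM H3(1-25) + 70uM acetyl-CoA → read fluorescence 0 and 20 min. Primary qHTS; fluorescent artifacts likely.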
BLM inh = Bloom syndrome helicase (human) inhibition; P54132; AID 2528; Potency, µM (top dose mostly 56.1 µM), most hits filed as inhibitors; recombinant BLM DNA unwinding, fluorescence dequenching; actives 0.2% (n = 350,000); also: nearly all actives have a fitted effect of over 35% in size
TDP1 inh = inhibitors of human tyrosyl-DNA phosphodiesterase TDP1; Q9NUW8; recombinant TDP1, AlphaScreen DNA substrate cleavage; Potency, µM (doses to about 130 µM), usual class: inhibitors; actives 0.28% (n = 350,000); AID 485290; also: nearly all actives have a fitted effect of over 40% in size
Target sequence (Q9NUW8 whole entry, looked up): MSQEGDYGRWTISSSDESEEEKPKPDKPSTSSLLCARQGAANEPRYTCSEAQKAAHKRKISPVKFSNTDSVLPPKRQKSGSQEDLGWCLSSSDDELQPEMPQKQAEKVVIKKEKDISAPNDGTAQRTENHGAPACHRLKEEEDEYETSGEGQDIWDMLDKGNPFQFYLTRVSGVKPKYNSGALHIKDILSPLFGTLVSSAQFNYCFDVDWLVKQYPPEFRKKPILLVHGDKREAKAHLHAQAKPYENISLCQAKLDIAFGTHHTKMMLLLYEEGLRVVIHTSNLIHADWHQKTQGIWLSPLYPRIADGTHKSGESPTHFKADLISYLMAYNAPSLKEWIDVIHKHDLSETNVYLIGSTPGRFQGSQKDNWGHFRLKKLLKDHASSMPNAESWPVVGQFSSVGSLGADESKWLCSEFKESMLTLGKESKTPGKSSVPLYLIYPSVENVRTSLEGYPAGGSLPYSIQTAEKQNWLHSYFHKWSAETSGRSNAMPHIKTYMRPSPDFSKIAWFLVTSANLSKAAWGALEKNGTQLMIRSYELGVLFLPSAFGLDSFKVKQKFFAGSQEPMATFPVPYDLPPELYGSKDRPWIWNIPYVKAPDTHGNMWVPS
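Enzyme-compound mixtures sat 15 min at room temperature, followed by a 5 min reaction with 15 nM final substrate and 10 min with AlphaScreen beads. Recombinant human Tdp1 was used at 1 nM final.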
RECQ1 conf = confirmation of human RECQ1 helicase inhibitors | RECQ1 helicase DNA unwinding, fluorescence | Potency, µM (highest dose often 229 µM), most hits filed as inhibitors | actives 28% (n = 610) | shares compounds with RECQ1 inh-1 | AID 2708; also: nearly all actives have a fitted effect of over 45% in size
RECQ1 ADP FP = ADP displacement flagged in RECQ1 inhibitor counter-screen. shares compounds with RECQ1 inh-1. ADP fluorescence polarization displacement counterscreen. Potency, µM (top dose mostly 228 µM), actives largely listed as inhibitors. actives 27% (n = 530). AID 2711; also: nearly all actives have a fitted effect of over 45% in size
RECQ1 inh-2 = blocks human RECQ1 DNA unwinding; actives 15% (n = 1,100); Potency, µM (series often up to 119 µM), actives largely listed as inhibitors; recombinant RECQ1 DNA unwinding, red fluorescence; shares compounds with RECQ1 inh-1; also: nearly all actives have a fitted effect of over 50% in size
A number is an active result; - = inactive; ? = inconclusive; . = no result shown; ! = not active in a repeat; [ ] = dose if it differs, or a comment. In the library only some 0.87% were active in any assay of this set; here they are far more common. Calls follow the shape of the dose curve; as a rule, active = well fitted curve in the direction sought with a large enough effect; inconclusive = small, poorly fitted or top-dose-only effect, or another doubt; inactive = no such curve, though single readings can be large; an effect the other way counts as inactive or inconclusive.

SMILES	APE1 inh	RECQ1 inh-1	GCN5L2 inh	BLM inh	TDP1 inh	RECQ1 inh-2	others
COC1=C(Nc2ccc(O)cc2)C(=O)c2ccccc2C1=O	?	?	-	-	-	-
c1ccc(Nc2nc(-c3ccc4c(c3)OCO4)nc3ccccc23)cc1	?	-	-	-	.	.
CCC[C@H](N[C@@H](C)C(=O)N1[C@@H]2CCCC[C@H]2C[C@H]1C(=O)O)C(=O)OCC	.	-	-	-	-	.
Nc1ccc(N2CCCCCC2)cc1	?	14.1µM	-	-	-	.	RECQ1 conf=-
Cc1nn(CC(=O)N2CCC(N3CCCCC3)CC2)c(=O)c2c1sc1ccccc12	-	.	-	-	-	.
Cc1ccc(OCc2ccc(C(=O)Nc3ccc(C(N)=O)cc3)o2)c([N+](=O)[O-])c1	-	?	-	-	-	?
COc1ccc(CN2C(=O)c3ccccc3C2C(=O)NC2CCCC(C)C2C)c(OC)c1 (configuration not stated)	-	3.2µM	-	-	-	-	RECQ1 conf=-;RECQ1 ADP FP=-
CN(C)c1ccc(-c2nc(Nc3ccncc3)c3ccccc3n2)cc1	-	?	?	-	-	?
O=C(Nc1ccc(S(=O)(=O)Nc2nccs2)cc1)c1ccc(=O)[nH]c1	?	?	-	-	?	?
O=C(CNC(=O)c1ccccc1Cl)OCc1cc(=O)n2ccsc2n1	.	.	-	-	-	.
O=C(CSC(=S)N1CCCC1)c1cc(Br)cc(Br)c1O	-	32µM	-	-	-	50µM
CSc1nc2ccccc2cc1/C=C(\C#N)c1cccc(Cl)c1	-	13µM	?	-	-	-
CCc1ccc(OC2=NS(=O)(=O)c3ccccc32)cc1	-	-	-	-	-	.
O=C1CCCC2=C1C(c1ccccc1Cl)N=C(Nc1nc3ccccc3o1)N2 (configuration not stated)	.	.	.	.	-	.
COc1ccc2c(c1)CC/C(=C\c1ccc(OC)c(Cn3nc(C)cc3C)c1)C2=O	-	35µM	-[0.501 µM]	-	.	?
CC(=O)C(C(C)=O)C1(O)C(=O)c2ccccc2C1=O	?	?	-	?	-	-
CCn1cc(CN2CCC(n3nccc3NC(=O)c3ccccc3C)CC2)c(C)n1	-	.	-	-	-	.
CSc1ccc(C2C(C#N)=C(N)Oc3c2ccc(=O)c2c(C)oc(C)c32)cc1 (configuration not stated)	?	?	?	-	-	?
CCNc1ccc(Br)cc(C(=O)/C=C/c2ccc3c(c2)OCO3)c1=O	?	?	-	-	-	?
COc1cc(/C=C2\CC/C(=C\c3cc(OC)c(O)c(OC)c3)C2=O)cc(OC)c1O	?	14.1µM	-	?	-	2.82µM
CCCCC1=CC2=C(c3ccco3)C(=O)C(C)(OC(=O)c3ccc(OC)cc3)C(=O)C2=CN1Cc1ccccc1 (configuration not stated)	-[12.4 µM]	?	-	-[12.4 µM]	-[12.3 µM]	-
Cc1cc(/C=C\c2nc(O)c([N+](=O)[O-])c(=O)[nH]2)c(C)n1-c1ccccc1	?	25.1µM	-	-	.	?
O=[N+]([O-])c1cc(F)c2cccnc2c1O	-	?	-	?	-	-
COc1ccc(NC(=O)CSc2nc3ccsc3c(=O)n2CCCCCC(=O)O)cc1	-	-	-	-	-	.	RECQ1 conf=?;RECQ1 ADP FP=-
CC1=CCc2c(cc3oc(C)cc(=O)c3c2O)OC1	-	-	-	-	-	.
SMILES	APE1 inh	RECQ1 inh-1	GCN5L2 inh	BLM inh	TDP1 inh	RECQ1 inh-2	others
Cc1ccc(S(=O)(=O)N2CCC(C(=O)NCCN3CCCCCC3)CC2)cc1	-	?	-	-	-	-
CCc1ccc(NC(=O)C(CC)n2c(=O)c(-c3ccccc3NC(C)=O)nc3ccccc32)cc1 (configuration not stated)	.	.	-	-	-	.
COc1ccc(/C=N/NC(=O)c2nn(-c3ccccc3)c(=O)c3c(N)scc23)cc1	?	25µM	?	-	.	.	RECQ1 conf=-;RECQ1 ADP FP=?
CCCCCCCCC1OC1CCCCCCCC(=O)O (configuration not stated)	-	-	.	-	-	.
FC(F)(F)c1ccccc1-c1nc(N2CCNCC2)c2ccccc2n1	-	-	-	-	-	.
Cc1ccc(C)c(NC(=O)c2cc(S(=O)(=O)NCCc3ccccc3)ccc2F)c1	.	.	-	-	-	.
COc1ccc(C(=O)COC(=O)c2nn(C)cc2Cl)cc1	-	.	-	-	-	.
CC(=O)c1cc2c(cc1N(C(=O)Cn1nnc3ccccc31)C(C(=O)NCCC(C)C)c1cccnc1)OCO2 (configuration not stated)	-	-	-	-	-	.	RECQ1 conf=-;RECQ1 ADP FP=-
COc1ccc(CCN2C(=O)C3C4CC(C5C(C(=O)NN)=NOC45)C3C2=O)cc1OC (configuration not stated)	-	-	-	-	-	.
Cc1ccc(S(=O)(=O)NNC(=O)Nc2ccc(Cl)cc2)cc1	-	22.4µM	-	-	-	-
Cc1ccc(-n2c(=O)c(C#N)cc3c(=O)n4ccccc4nc32)cc1	?	35µM	-	-	-	-
Cc1cccc(C)c1NC(=O)Cn1c(=O)n(Cc2ccccc2)c(=O)c2c(C)c(C(=O)N(C)C)sc21	.	.	-	-	-	.
CCn1c(CCCOc2ccc(Cl)cc2Cl)nnc1SCC(=O)Nc1cccc(F)c1	-	13µM	-	-	-	-	RECQ1 conf=-;RECQ1 ADP FP=-
COc1cccc(/C=C(\CC(=O)O)c2nc3ccccc3s2)c1	-	-	-	-	-	.
O=C(O)c1cc(-c2ccco2)nc2ccc(Br)cc12	13µM	3.2µM!	?	-	-	?	RECQ1 conf=45µM;RECQ1 ADP FP=?
COc1cc2c(cc1OC)C1O[C@](CCCCN3C(=O)c4ccccc4C3=O)(C2)OC2=C1C(=O)CCC2	-[12.4 µM]	.	-[12.7 µM]	-[12.4 µM]	.	.
O=[N+]([O-])c1ccc(Sc2cccc[n+]2[O-])c2nonc12	?	?	16µM	?	-	25µM
CC(C)(C)n1ncc2c(=O)n(Cc3ccccc3C(F)(F)F)cnc21	-	.	.	.	.	.
Cc1csc2nc(COC(=O)CNC(=O)c3ccccc3Cl)cc(=O)n12	.	.	-	-	-	.
